# Assay outcomes from PubChem BioAssay.
# In the library only some 12% were active in any assay of this set; here they are far more common.
# G9a block = inhibitors of human histone lysine methyltransferase G9a. Potency, µM (highest dose often 102 µM), without a hit: top-dose activity, negative = inhibition, actives largely listed as inhibitors. AID 504332. 8.8% of 350,000 active. Q96KQ7. G9a H3K9 monomethylation, AlphaScreen, 2 h; further: on the % scale 0 is the no-effect control and ±100 the full control effect; nearly all actives have a fitted effect of over 75% in size
#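 Methyltransferase reactions run at room temperature for 2 h (20 nM enzyme, 500 nM biotin-H3K9 peptide, 20 uM SAM) after a 15 min compound preincubation; product detected by AlphaScreen beads and anti-H3K9me1 antibody.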
# BAZ2B block = inhibitors of human BAZ2B bromodomain. Q9UIF8. AlphaScreen BAZ2B-H3K14Ac peptide displacement. Potency, µM (top dose mostly 114 µM), inactives show top-dose activity change, negative = inhibition, usual class: inhibitors. 4.4% of 360,000 active; further: on the % scale 0 is the no-effect control and ±100 the full control effect; nearly all actives have a fitted effect of over 60% in size
#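 In this displacement format the biotinylated H3(5-23) peptide acetylated at Lys14 serves as ligand at 50 nM, with BAZ2B at 50 nM in PBS pH 7.4 containing 0.01% Tween-20. Donor and acceptor beads are 10 ug/mL final.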
# Sfp PPTase inh = Sfp phosphopantetheinyl transferase inhibition | Q9F4F7 | Biochemical Sfp PPTase activity, qHTS | Potency, µM, for inactives: largest response in the series, negative = inhibition, hits mostly inhibitors | 3.5% of 310,000 active | AID 1490;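 further: the enzyme is Sfp with the accession as filed and its product quenches rhodamine fluorescence; 0% = enzyme reaction without inhibitor and -100% = no enzyme wells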
#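 Reaction rates are the 30-min fluorescence difference (ex 525, em 598 nm) in wells containing 15 nM Sfp, 5 uM rhodamine-CoA and 12.5 uM BHQ-2-YbbR at pH 7.6 with 10 mM MgCl2.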
# L3MBTL1 block = inhibitors of human L3MBTL1; AID 485360; Potency, µM (doses to about 57.1 µM), inactives show at the highest dose activity, negative = inhibition, hits mostly inhibitors; Q9Y468; 0.66% of 230,000 active; AlphaScreen L3MBTL1–H3K9me1 peptide binding; further: on the % scale 0 is the no-effect control and ±100 the full control effect; nearly all actives have a fitted effect of over 60% in size
# Target sequence (Q9Y468 whole entry, looked up): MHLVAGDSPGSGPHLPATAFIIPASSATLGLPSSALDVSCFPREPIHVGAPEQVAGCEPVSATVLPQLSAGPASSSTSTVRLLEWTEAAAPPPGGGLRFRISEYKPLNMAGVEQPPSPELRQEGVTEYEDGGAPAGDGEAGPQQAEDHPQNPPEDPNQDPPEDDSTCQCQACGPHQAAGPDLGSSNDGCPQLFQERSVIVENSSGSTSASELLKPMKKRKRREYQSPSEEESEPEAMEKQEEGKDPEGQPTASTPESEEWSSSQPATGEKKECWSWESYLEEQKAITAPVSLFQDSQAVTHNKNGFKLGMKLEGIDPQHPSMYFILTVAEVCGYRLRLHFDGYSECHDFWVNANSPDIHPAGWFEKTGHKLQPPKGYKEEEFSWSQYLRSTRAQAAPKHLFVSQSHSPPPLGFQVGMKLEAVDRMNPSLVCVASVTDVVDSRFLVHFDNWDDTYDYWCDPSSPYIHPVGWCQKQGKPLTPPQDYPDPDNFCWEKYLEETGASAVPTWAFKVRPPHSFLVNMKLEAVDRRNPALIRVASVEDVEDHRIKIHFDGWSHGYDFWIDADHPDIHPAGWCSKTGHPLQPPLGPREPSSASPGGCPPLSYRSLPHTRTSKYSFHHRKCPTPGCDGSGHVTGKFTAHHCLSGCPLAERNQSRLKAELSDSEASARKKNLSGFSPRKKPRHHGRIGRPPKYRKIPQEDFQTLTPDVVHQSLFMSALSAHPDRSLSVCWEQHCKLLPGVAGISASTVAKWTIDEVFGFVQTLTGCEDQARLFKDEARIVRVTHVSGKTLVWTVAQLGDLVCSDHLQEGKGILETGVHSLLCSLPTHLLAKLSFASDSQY
#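 Displacement of a biotinylated histone H3(1-15) peptide monomethylated at Lys9 (75 nM) from L3MBTL1 (50 nM) was measured by AlphaScreen after a 30 min room-temperature compound incubation; cefsulodin titration served as intraplate control.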
# HP1b binding inh = HP1-beta chromodomain-methylated histone interaction inhibition; AID 540317; 0.56% of 390,000 active; Potency, µM (titrated, usually from 114 µM), for the others: at the top dose activity change, negative = inhibition, usual class: inhibitors; P83916; AlphaScreen HP1-beta / biotin-H3K9me3 peptide binding; further: nearly all actives have a fitted effect of over 70% in size
#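 Compound inhibition of the preformed complex between 50 nM HP1-beta and 50 nM biotinylated H3K9me3 peptide was read by AlphaScreen. Buffer was PBS pH 7.4 with 0.01% Tween-20. Incubations ran 30 min at room temperature, with 10 ug/mL donor/acceptor beads.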
# JMJD2A Tudor = blocks the human JMJD2A Tudor domain; O75164; AlphaScreen JMJD2A-Tudor / H3K4me3 peptide binding; Potency, µM (top dose mostly 114 µM), without a hit: top-dose activity change, negative = inhibition, usual class: inhibitors; 4.4% of 390,000 active; AID 504339; further: on the % scale 0 is the no-effect control and ±100 the full control effect; nearly all actives have a fitted effect of over 50% in size
# * marks the source's active call; other numbers are inactive results; ? = inconclusive; . = no result given; ! = not confirmed by another sample; [ ] = another dose, or the depositor's remark. The call rests on the fitted dose curve; in most records, active means well fitted curve in the direction sought with a large enough effect; inconclusive means small, poorly fitted or top-dose-only effect, or another doubt; inactive means no such curve, though single readings can be large; an effect the other way counts as inactive or inconclusive. Potency means the concentration at half of the fitted maximal effect.
SMILES,G9a block,BAZ2B block,Sfp PPTase inh,L3MBTL1 block,HP1b binding inh,JMJD2A Tudor
FC(F)(F)c1cccc(N2CCC(N=CN3CCCCCC3)=N2)c1,40µM*,40µM*,1%,.,?,-15%[11.4 µM]
COc1cccc(S(=O)(=O)NCc2ccc(C(=O)N3CCN(Cc4ccccc4)CC3)cc2)c1,.,-39%,17%,.,17%,-29%
COC(=O)/C=C1/S/C(=N/NC(=O)c2ccccc2C)NC1=O,2µM*,56µM*,-5%,.,38%,?
O=C1CC(N2CCN(c3ccc(F)cc3)CC2)C(=O)N1c1ccc(F)cc1 (stereo unspecified),.,-5%,7%,0%,38%,-3%
CSc1nnc(-c2sc(-c3ccccc3)nc2C)n1C,2%,-1%,3%,-4%,16%,-1%
Cn1c(=O)c2ncn(CC(=O)NCCOCc3ccccc3Cl)c2n(C)c1=O,-7%,4%,16%,2%,19%,-20%
CCC(C)NC(=S)N1CCN(Cc2ccccc2)CC1 (stereo unspecified),0%,0%,5%,10%,79µM*,?
O=[N+]([O-])c1ccc(SCCc2ccncc2)cc1,11µM*,50µM*,50µM*,-9%,?,50µM*!
O=C(NCCCn1ccnc1)/C(=C/c1ccco1)NC(=O)c1ccccc1,.,.,.,.,43%,-16%
COc1cc(C(=S)N2CCOCC2)cc(OC)c1OC(=O)c1cccc(C)c1,?,-38%,4%,-4%,-5%,?
C=CC(C1=CC(=O)C=CC1=O)c1ccccc1 (stereo unspecified),?,.,-34%,.,.,.
CC(=O)n1c2c(c3ccccc31)OC(N)=C(C#N)C2c1cccc(Cl)c1Cl (stereo unspecified),45µM*,3%,-3%,3%,23%,-19%
CC1CCN=C(N)S1 (stereo unspecified),3.2µM*,.,.,.,21%,-18%
COc1cnc(-c2ccccn2)nc1Sc1c(Cl)cccc1Cl,6%[12.7 µM],-7%,21%,-20%,19%,-40%
Cc1cc(=O)[nH]c(SCC(=O)c2ccc(O)c(O)c2)n1,7.9µM*,56µM*,-58%,?,7%,-8%
CC(=O)C(Sc1nn(C)c(=S)s1)C(=O)Nc1ccccc1 (stereo unspecified),3.5µM*,?,40µM*,1%,?,50µM*
CCOC(=O)N1CCN(C(=O)COC(=O)C2CCN(S(=O)(=O)c3c(Cl)cccc3Cl)CC2)CC1,50µM*,2%,.,13%,20%,-17%
CCOC(=O)c1c(/N=C/c2ccc(C)cc2O)sc2c1CCC2,45µM*,?,-15%,-1%,-38%,-27%
COc1ccc(NC(=O)Cc2csc(NC(=O)Nc3ccccc3OC)n2)c(OC)c1,50µM*,?,.,-7%,-16%,?
COc1ccc(/C=C2\OC(=S)N(C)C2=O)cc1,?,-11%,?,0%,7%,-9%
CN(C)CCCN1c2ccccc2C(C)(C)c2ccccc21,?,.,1%,.,.,.
Cc1cc(C)n2nc(CC(=O)NNC(=O)COc3ccccc3)nc2n1,25µM*,-9%,2%,.,35%,-3%
